According to PubChem BioAssay:
The source made the active and inactive calls.

Columns and labels:
[1] = tested on: Plasmodium falciparum Sir2 (PF13_0152, Sir2A); assay: pfSir2 binders on small-molecule microarrays, primary screen, biochemical, small-molecule microarray, 635 nm fluorescence (AID 1098); details: small-molecule microarray binding, fluorescence 635 nm; higher = more signal;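 note: score merges spot fluorescence intensity with its signal-to-noise ratio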
[2] = small-molecule microarray binders of probe aDKK1, primary screen, biochemical, biotinylated probe, 635/667 nm fluorescence (AID 1099); details: higher = more signal;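 note: score merges 667nm spot fluorescence with signal to noise across triplicate slides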
[3] = small-molecule microarray binders of probe aCHRDL2, primary screen, biochemical, biotinylated probe, 635/667 nm fluorescence (AID 1100); details: higher = more signal
[4] = splicing luciferase reporter signal modulators, primary screen, spliceosome inhibition project, cell-based, HEK293, splice +/- reporter (AID 1101); details: luminescence, 24 h, higher = more signal, called active from +8 up or from −8 down;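 note: HEK293 cells carrying a splicing-competent luciferase reporter gene; test concentration not given here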
[5] = molecular target: Fibroblast growth factor 10 (Homo sapiens) (UniProt O15520); assay: FGF10 binders on small-molecule microarrays, primary screen, biochemical, small-molecule microarray, 635 nm fluorescence (AID 1102); details: FGF10 binding, fluorescence 635 nm, higher = more signal
[6] = tested on: glycogen synthase kinase-3 (GSK3A per assay name; protocol says GSK3B); assay: GSK3 binders on small-molecule microarrays, primary screen, biochemical, small-molecule microarray, 635 nm fluorescence, GSK3A (AID 1103); details: small-molecule microarray binding, fluorescence 635 nm; higher = more signal; note: the record names both GSK3A and GSK3B
[7] = molecular target: Epidermal growth factor receptor (Homo sapiens) (UniProt P00533); assay: EGFR binders on small-molecule microarrays, primary screen, biochemical, small-molecule microarray, 635 nm fluorescence (AID 1104); details: EGFR binding, higher = more signal;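 note: score merges 667 nm emission intensity with spot signal to noise over triplicate slides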
[8] = molecular target: Follistatin-related protein 3 (Homo sapiens) (UniProt O95633); assay: FSTL3 binders on small-molecule microarrays, primary screen, biochemical, small-molecule microarray, 635 nm fluorescence (AID 1105); details: FSTL3 binding, higher = more signal;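 note: score merges emission near 667 nm and signal to noise per printed spot across three slides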
[9] = molecular target: Dickkopf-related protein 1 (Homo sapiens) (UniProt O94907); assay: DKK1 binders on small-molecule microarrays, primary screen, biochemical, small-molecule microarray, 635 nm fluorescence scan (AID 1106); details: DKK1 binding, higher = more signal;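 note: score merges emission near 667 nm with signal to noise over three replicate slides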
[10] = tested on: Inhibin beta A chain (activin A); assay: INHBA (activin A) binders on microarrays, primary screen, biochemical, small-molecule microarray, 635 nm fluorescence scan (AID 1107); details: small-molecule microarray binding, higher = more signal;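 note: mouse activin A protein probed at 4.33 µg/mL on printed slides; score merges bound-protein fluorescence near 667 nm with spot signal-to-noise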
[11] = tested on: Human papillomavirus type 1a protein E7 (residues 44-93); assay: HPV1a E7 fragment binders on microarrays, primary screen, biochemical, small-molecule microarray, residues 44-93, 635 nm fluorescence (AID 1108); details: small-molecule microarray binding, fluorescence 635 nm; higher = more signal;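 note: E7 fragment applied at 1 µg/mL in TBST for 1 h at 4 C; score combines spot fluorescence with its signal to noise ratio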
[12] = modulators of HCV replicon luciferase signal, primary screen, HCV replication inhibitor project, Huh7 cells, luciferase reporter (AID 1109); details: 48 h, higher = more signal;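 note: huh7 hepatoma cells harbouring a luciferase neomycin HCV replicon reporter; luciferase luminescence as measure of HCV replicon replication; test concentration not given here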
[13] = molecular target: Left-right determination factor 2 (Homo sapiens) (UniProt O00292); assay: LEFTY2 binders on small-molecule microarrays, primary screen, biochemical, small-molecule microarray, 635 nm fluorescence scan (AID 1110); details: LEFTY2 binding, higher = more signal
[14] = molecular target: Calmodulin-1 (Homo sapiens) (UniProt P0DP23); assay: CALM1 binders on microarrays, EGTA buffer, profiling panel, biochemical, small-molecule microarray, Cy5-labelled CALM1 (AID 1111); details: Cy5-CALM1 binding fluorescence, higher = more signal;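 note: labelled calmodulin applied in Tris saline Tween buffer holding calcium plus EGTA and DTT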
[15] = molecular target: Calmodulin-1 (Homo sapiens) (UniProt P0DP23); assay: calcium-bound CALM1 binders on microarrays, profiling panel, artefact control for SMM control-protein annotation, biochemical, small-molecule microarray, Cy5-labelled CALM1, plus calcium (AID 1112); details: Cy5-CALM1 binding fluorescence, higher = more signal;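 note: score merges spot fluorescence with signal to noise from triplicate slides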
[16] = small-molecule microarray binders of probe aWnt5a, primary screen, biochemical, biotinylated probe, 635/667 nm fluorescence (AID 1113); details: higher = more signal;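 note: score merges 667 nm fluorescence intensity with signal-to-noise per printed feature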
[17] = small-molecule microarray binders of probe aShh, primary screen, biochemical, biotinylated probe, 635/667 nm fluorescence (AID 1114); details: higher = more signal;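 note: probe is biotin-labelled aShh protein from a stem cell growth factor screen; measures binding of labelled protein to compounds printed on the slide; score merges feature fluorescence at 667 nm with signal-to-noise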
[18] = small-molecule microarray binders of probe aNog, primary screen, biochemical, biotinylated probe, 635/667 nm fluorescence (AID 1115); details: higher = more signal;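 note: probe is biotinylated aNog protein used at 0.15 µg/mL for 1 h at 4 C; z-score combines 667 nm fluorescence of each spot with its signal to noise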
[19] = molecular target: Torsin-1A-interacting protein 1 (Homo sapiens) (UniProt Q5JTV8); assay: LAP1 binders from COS7 cell lysate, primary screen, small-molecule microarray, 635/667 nm fluorescence (AID 1116); details: COS7-hLAP1 lysate binding, 635 nm fluorescence, higher = more signal
[20] = molecular target: Alpha-bungarotoxin (Bungarus multicinctus) (UniProt P60615); assay: alpha-bungarotoxin binders on microarray, profiling panel, artefact control for SMM control protein annotation, biochemical, small-molecule microarray, Alexa647 label, 635/667 nm fluorescence (AID 1117); details: alpha-BTX-A647 binding fluorescence, higher = more signal
Chain of Alpha-bungarotoxin (Bungarus multicinctus) (P60615 whole entry, looked up): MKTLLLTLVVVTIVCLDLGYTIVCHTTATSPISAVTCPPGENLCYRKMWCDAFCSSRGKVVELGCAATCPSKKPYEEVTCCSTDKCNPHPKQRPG

Chain of Fibroblast growth factor 10 (Homo sapiens) (O15520 whole entry, looked up): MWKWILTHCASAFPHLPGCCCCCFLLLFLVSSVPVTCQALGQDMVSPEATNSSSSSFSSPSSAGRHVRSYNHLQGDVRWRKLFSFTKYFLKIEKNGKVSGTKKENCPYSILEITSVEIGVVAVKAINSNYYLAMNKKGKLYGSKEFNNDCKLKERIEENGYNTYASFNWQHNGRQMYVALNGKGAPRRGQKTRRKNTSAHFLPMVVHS
Chain of Torsin-1A-interacting protein 1 (Homo sapiens) (Q5JTV8 whole entry, looked up): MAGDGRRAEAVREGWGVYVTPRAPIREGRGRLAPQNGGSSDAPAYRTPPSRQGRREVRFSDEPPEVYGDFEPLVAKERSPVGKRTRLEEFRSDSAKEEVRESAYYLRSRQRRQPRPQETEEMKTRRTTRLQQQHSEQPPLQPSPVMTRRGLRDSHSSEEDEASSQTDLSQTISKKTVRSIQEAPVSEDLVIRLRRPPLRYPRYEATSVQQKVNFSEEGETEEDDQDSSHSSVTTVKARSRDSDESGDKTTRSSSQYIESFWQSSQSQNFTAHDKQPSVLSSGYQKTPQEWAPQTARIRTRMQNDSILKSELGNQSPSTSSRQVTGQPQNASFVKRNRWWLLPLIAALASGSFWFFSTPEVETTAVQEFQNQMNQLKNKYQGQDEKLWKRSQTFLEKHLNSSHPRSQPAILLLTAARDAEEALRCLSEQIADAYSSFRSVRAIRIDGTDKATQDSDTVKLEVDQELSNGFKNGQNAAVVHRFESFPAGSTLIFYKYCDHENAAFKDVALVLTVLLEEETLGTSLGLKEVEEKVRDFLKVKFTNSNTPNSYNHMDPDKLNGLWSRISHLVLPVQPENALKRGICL
Chain of Follistatin-related protein 3 (Homo sapiens) (O95633 whole entry, looked up): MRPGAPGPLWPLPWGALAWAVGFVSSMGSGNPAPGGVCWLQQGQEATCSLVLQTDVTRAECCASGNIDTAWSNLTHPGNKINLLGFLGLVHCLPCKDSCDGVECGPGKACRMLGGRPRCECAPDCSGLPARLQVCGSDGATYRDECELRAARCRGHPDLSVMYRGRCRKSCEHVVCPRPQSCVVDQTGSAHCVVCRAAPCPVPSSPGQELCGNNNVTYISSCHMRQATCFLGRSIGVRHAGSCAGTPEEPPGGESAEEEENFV
Chain of Epidermal growth factor receptor (Homo sapiens) (P00533 whole entry, looked up): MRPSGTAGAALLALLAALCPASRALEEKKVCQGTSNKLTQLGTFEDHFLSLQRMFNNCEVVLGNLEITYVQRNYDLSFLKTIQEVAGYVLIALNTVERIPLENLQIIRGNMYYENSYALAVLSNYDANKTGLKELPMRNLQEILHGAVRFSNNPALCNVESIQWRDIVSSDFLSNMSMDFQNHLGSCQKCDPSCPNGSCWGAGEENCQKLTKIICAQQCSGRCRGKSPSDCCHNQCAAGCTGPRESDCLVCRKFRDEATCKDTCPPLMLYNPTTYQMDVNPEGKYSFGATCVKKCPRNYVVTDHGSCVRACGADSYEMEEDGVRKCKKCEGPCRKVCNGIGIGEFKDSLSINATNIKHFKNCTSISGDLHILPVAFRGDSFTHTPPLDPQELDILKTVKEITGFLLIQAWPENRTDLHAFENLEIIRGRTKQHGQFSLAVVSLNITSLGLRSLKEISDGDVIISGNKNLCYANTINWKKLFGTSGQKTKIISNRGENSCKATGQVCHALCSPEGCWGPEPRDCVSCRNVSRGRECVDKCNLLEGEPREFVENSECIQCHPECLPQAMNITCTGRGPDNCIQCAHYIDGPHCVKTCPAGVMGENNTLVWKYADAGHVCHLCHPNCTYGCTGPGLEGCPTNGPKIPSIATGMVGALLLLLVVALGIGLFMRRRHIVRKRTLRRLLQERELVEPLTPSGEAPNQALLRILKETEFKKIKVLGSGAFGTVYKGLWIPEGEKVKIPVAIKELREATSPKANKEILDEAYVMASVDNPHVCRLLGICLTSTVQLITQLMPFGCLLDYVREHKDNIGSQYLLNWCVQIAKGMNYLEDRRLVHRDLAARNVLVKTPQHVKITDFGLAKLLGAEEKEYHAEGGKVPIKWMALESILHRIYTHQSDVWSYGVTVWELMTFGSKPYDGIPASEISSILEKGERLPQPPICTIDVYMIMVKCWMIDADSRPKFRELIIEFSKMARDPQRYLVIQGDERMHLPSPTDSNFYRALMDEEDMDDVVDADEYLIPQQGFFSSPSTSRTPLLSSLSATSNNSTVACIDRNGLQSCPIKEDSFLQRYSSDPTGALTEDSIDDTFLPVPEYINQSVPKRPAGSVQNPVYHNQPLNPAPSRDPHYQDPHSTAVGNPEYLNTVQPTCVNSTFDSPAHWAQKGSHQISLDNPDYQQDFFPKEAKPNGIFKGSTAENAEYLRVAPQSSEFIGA
Chain of Left-right determination factor 2 (Homo sapiens) (O00292 whole entry, looked up): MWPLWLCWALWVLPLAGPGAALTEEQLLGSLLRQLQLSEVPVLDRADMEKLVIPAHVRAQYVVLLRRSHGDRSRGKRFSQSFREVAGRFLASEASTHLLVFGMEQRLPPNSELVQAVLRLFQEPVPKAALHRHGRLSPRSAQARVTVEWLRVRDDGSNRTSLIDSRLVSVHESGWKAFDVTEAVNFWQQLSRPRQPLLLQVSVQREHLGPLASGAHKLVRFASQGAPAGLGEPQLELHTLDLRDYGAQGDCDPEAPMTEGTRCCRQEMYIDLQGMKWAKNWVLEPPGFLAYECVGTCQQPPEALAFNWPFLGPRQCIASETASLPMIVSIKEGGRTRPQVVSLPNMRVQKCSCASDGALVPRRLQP
Chain of Dickkopf-related protein 1 (Homo sapiens) (O94907 whole entry, looked up): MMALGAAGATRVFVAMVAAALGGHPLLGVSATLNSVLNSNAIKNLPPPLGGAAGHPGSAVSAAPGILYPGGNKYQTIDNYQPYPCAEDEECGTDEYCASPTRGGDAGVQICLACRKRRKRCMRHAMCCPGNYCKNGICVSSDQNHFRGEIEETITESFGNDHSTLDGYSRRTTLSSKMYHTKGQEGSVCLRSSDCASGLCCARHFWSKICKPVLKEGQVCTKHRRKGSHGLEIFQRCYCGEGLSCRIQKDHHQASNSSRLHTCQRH

SMILES	composite z-score [1]	composite z-score [2]	composite z-score [3]	z-score [4]	composite z-score [5]	composite z-score [6]	composite z-score [7]	composite z-score [8]	composite z-score [9]	composite z-score [10]	composite z-score [11]	z-score [12]	composite z-score [13]	composite z-score [14]	composite z-score [15]	composite z-score [16]	composite z-score [17]	composite z-score [18]	composite z-score [19]	composite z-score [20]
[N-]=[N+]=Nc1ccccc1C[C@]1(C(=O)NCCN2CCOCC2)N=C(c2ccc(OCCCO)cc2)O[C@H]1c1ccccc1	1.09	0.641	0.273	0.183 (inactive)	0.484	1.31	-0.117	-0.391	-0.019	-0.16	1.03	-1.99	-0.0447	0.169	0.129	-0.103	0.123	-0.465	1.44	0.968
C=CC(=C)C1=CCO[C@@H]1[C@H]1CCCN1S(=O)(=O)c1ccccc1[N+](=O)[O-]	0.487	-0.268	-0.268	-0.626 (inactive)	0.925	0.168	0.578	1.31	0.797	1.27	-0.0291	-1.4	0.867	0.397	-0.112	-0.101	-0.0626	-0.175	0.169	0.537
[N-]=[N+]=NCc1ccccc1[C@@H]1OC(c2ccc(OCCCO)cc2)=N[C@]1(Cc1ccccc1N=[N+]=[N-])C(=O)NCc1ccccc1	0.919	0.0108	0.316	-0.856 (inactive)	0.691	1.25	0.351	0.667	0.0688	1.28	1.33	-1.64	0.374	1.34	0.12	-0.138	-0.221	-0.447	1.4	0.158
O=C1N(CCS(=O)(=O)c2ccccc2)c2ccccc2C[C@@]12COC(c1ccc(OCCCO)cc1)=N2	1.51	0.957	1.12	-0.651 (inactive)	0.805	1.32	0.432	1.32	0.763	1.18	1.09	-1.49	0.428	0.417	0.445	0.152	0.0124	0.69	0.99	-0.103
C=CCNC(=O)[C@H]1[C@@H]2C(=O)O[C@@H](c3ccccc3)[C@@H](c3ccccc3)N2[C@@H](c2ccc(O)cc2)[C@]12C(=O)N(C(=O)OCCOC)c1ccc(C#CCCO)cc12	1.29	0.303	0.272	0.271 (inactive)	1.18	0.713	-0.248	-0.0994	-0.0705	0.681	0.889	-0.605	-0.166	0.0387	0.171	-0.185	0.0639	-0.332	1.35	1.25
COc1ccc(C#Cc2ccc3c(c2)[C@]2(C(=O)N3)[C@H](C(=O)NC[C@H](O)c3ccccc3)[C@H]3C(=O)O[C@H](c4ccccc4)[C@H](c4ccccc4)N3[C@@H]2c2ccc(OCCO)cc2)cc1	1.33	0.0324	0.236	-1.46 (inactive)	1.25	1.28	0.487	1.26	0.31	0.123	1.43	-2.13	0.965	0.841	-0.203	0.0037	0.327	-0.611	0.952	1.76
O=C1O[C@@H](c2ccccc2)[C@@H](c2ccccc2)N2[C@@H](c3ccc(O)cc3)[C@]3(C(=O)Nc4ccc(C#CC5=CCCCC5)cc43)[C@@H](C(=O)O)[C@H]12	1.14	0.799	0.999	-1.05 (inactive)	0.277	0.653	0.035	0.545	0.0526	1.19	0.2	0.0664	0.0765	2.02	0.999	-0.0077	0.123	0.413	1.55	1.17
CC(=O)NCCCC[C@@H]1NC(=O)[C@@H]2C[C@H](C(=O)NCCCCCCNC(=O)CS)[C@H](c3ccc(O)cc3)N2C1=O	1.18	-0.194	0.52	0.584 (inactive)	-0.37	-0.0984	-0.755	-0.353	-0.233	-0.989	1.07	0.391	-0.746	0.725	0.31	-0.211	-0.0643	-0.158	1.15	1.36
COc1cc(C(O)C2C=CC3C(=O)N(c4ccccc4)C(=O)C3N2Nc2ccc(C#N)cc2)cc(OC)c1OC (stereo not given)	1.4	1.45	1.34	1.22 (inactive)	1.17	1.33	-0.209	1.25	-0.536	0.0506	0.626	0.0783	0.305	2.23	1.19	0.0115	0.214	1.42	1.52	2.79
COC(=O)c1ccc(OC)c(/C=C\CC(OC(C)=O)c2ccccc2)c1 (stereo not given)	-0.22	-0.146	0.0946	-0.582 (inactive)	-0.207	0.147	0.643	0.137	0.305	1.89	-0.5	-1.14	0.374	0.461	0.193	-0.237	0.0668	-0.397	-0.129	0.808
O=C1C2C=CC(C(O)c3ccc(B(O)O)cc3)N(Nc3ccccc3)C2C(=O)N1c1ccccc1 (stereo not given)	-0.0545	0.82	0.634	-0.451 (inactive)	-0.322	-1.15	-0.134	-0.593	-0.502	1.16	0.0036	-1.49	-0.158	0.883	0.665	-0.0944	0.151	0.162	0.949	0.402
